Measured values: PubChem BioAssay (NCATS)
Records with an inconclusive call do not appear. Values without a mark were called inactive. The call rests on the fitted dose curve; in most records, active means well fitted curve in the direction sought with a large enough effect; inconclusive means small, poorly fitted or top-dose-only effect, or another doubt; inactive means no such curve, though single readings can be large or run the other way.

System: not listed separately
Assay: HepG2 viability counterscreen (readout 1: protease activity) against the NCATS DSHEA and TCM libraries (AID 1794841);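 further: cells exposed to compounds for about 24 h before the protease read; 0% is about no effect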
Details: qHTS concentration series; series mostly up to 27.3 µM; activity change, negative = inhibition: at the top concentration
In short: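 Same wells read twice: first fluorescence from cleaved GF-AFC substrate (25 uM final, 30 min, 37C) for live-cell protease, then CellTiter-Glo luminescence after 30 min at room temperature for ATP. HepG2 cells were exposed ~24 h to substances.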

| SMILES | activity change, negative = inhibition |
| --- | --- |
| O=c1ccc2ccccc2o1 | 11.3% |
| C/C=C/c1ccc(OC)cc1 | 4.72% |
| C=CCc1ccc(O)c(OC)c1 | 7.71% |
| Nc1ccc(C(=O)O)cc1 | 27.2% |

Target: Metallo-beta-lactamase type 2 (Klebsiella pneumoniae) (UniProt C7C422)
Assay: qHTS to identify inhibitors of the New Delhi Metallo-beta-lactamase (NDM): assay validation screen against the NCATS LOPAC Collection (AID 1794843);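 further: nitrocefin turnover by NDM-1 measured as 485 nm absorbance at plateau; on the % scale 0 is the no-effect control and ±100 the full control effect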
Details: NDM-1 enzyme, nitrocefin hydrolysis, absorbance 485 nm; series mostly up to 38.4 µM; activity change, negative = inhibition: at the top concentration
In short: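 NDM-1 at 2 nM final in 50 mM HEPES pH 7.0 with 1 uM ZnSO4 and 0.01% Tween20 was preincubated with library compounds in DMSO. Nitrocefin (50 uM stock) was then added, and absorbance at 485 nm was read at the kinetic plateau.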

Sequence of Metallo-beta-lactamase type 2 (Klebsiella pneumoniae) (C7C422 whole entry, looked up): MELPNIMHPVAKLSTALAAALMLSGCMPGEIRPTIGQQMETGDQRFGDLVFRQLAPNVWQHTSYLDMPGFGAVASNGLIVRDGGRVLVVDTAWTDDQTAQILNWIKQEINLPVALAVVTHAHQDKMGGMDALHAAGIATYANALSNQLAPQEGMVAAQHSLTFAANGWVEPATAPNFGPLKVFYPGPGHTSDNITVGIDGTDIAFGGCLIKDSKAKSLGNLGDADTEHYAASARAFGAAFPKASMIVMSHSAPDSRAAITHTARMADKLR

| SMILES | activity change, negative = inhibition |
| --- | --- |
| CCC(NC(C)C)C(O)c1ccc(O)c(O)c1 (centres undefined) | -7.92% |
| O=C1CCC(c2ccc(-n3ccnc3)cc2)=NN1 | 8.91% |
| CC(CCc1ccccc1)NCC(O)c1ccc(O)c(C(N)=O)c1 (centres undefined) | -0.582% |
| CC1(C)CCC(NC(=O)[C@@H](N)CCC(=O)O)CC1 | -9.07% |
| CNCCC=C1c2ccccc2CCc2ccccc21 | -0.42% |
| C[C@@H]1C(=O)NC2=Nc3cccc(Cl)c3CN21 | 15.4% |
| Nc1cc(Cl)c(NC2=NCCN2)c(Cl)c1 | 2.91% |
| C1CCc2nnnn2CC1 | -6.09% |
| CNCCC(Oc1ccccc1C)c1ccccc1 (centres undefined) | -4.27% |
| C[C@]12CC[C@@H]3c4ccc(O)cc4CC[C@H]3[C@@H]1CC[C@@H]2O | 7.78% |
| CC[C@H](C)C(=O)O[C@H]1CCC=C2C=C[C@H](C)[C@H](CC[C@@H]3C[C@@H](O)CC(=O)O3)[C@H]21 | -0.891% |
| C[N+]1(CCCCC[N+]2(C)CCCC2)CCCC1 | 24.6% |
| CCCC1O[C@@H]2C[C@H]3[C@@H]4CCC5=CC(=O)C=C[C@]5(C)[C@H]4[C@@H](O)C[C@]3(C)[C@]2(C(=O)CO)O1 (some centres undefined) | 5.48% |
| COc1cc2c(cc1O)CC[C@@H]1[C@@H]2CC[C@]2(C)[C@@H](O)CC[C@@H]12 | -3.46% |
| CC(C)C[C@H]1C(=O)N2CCC[C@H]2[C@]2(O)O[C@](NC(=O)[C@@H]3C=C4c5cccc6[nH]c(Br)c(c56)C[C@H]4N(C)C3)(C(C)C)C(=O)N12 | 0.693% |
